Assay results reported in the supplement of paper PMC6089552.
Screen size: about 3,200 compounds; about 300 (9.4%) showed activity. The list comes from a sample in which actives are over-represented; it also holds similar structures and randomly drawn compounds.

Tested on: A673/TR/shEF
Test: cell viability (LOESS-normalised, relative to median of negative controls) (log2 ratio); higher = more viable cells (less compound effect), active = hit call of the paper (over 3 MAD below the median)
Conditions: treatment time: 72 h
How it was run: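 A673/TR/shEF Ewing sarcoma cells were plated at 1,500 per well in 384-well plates and cultured with or without doxycycline, added 24 h before compounds, to induce EWS-FLI1 shRNA knockdown. Library compounds at two or more concentrations, alongside DMSO controls, were applied for three days. Cell viability was measured by CellTiter-Glo luminescence on an Envision reader. Readings were LOESS-corrected per plate, divided by the median of negative controls and log2-transformed, and hits were wells lying at least three median absolute deviations from the median of all screened wells.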

[1] = 0.025 µM, library screen: screen1, EWS-FLI1 expression: high (no doxycycline)
[2] = 0.025 µM, library screen: screen1, EWS-FLI1 expression: low (doxycycline-induced shRNA knockdown)
[3] = 0.25 µM, library screen: screen1, EWS-FLI1 expression: high (no doxycycline)
[4] = 0.25 µM, library screen: screen1, EWS-FLI1 expression: low (doxycycline-induced shRNA knockdown)
[5] = 0.25 µM, library screen: screen2, EWS-FLI1 expression: high (no doxycycline)
[6] = 0.25 µM, library screen: screen2, EWS-FLI1 expression: low (doxycycline-induced shRNA knockdown)
[7] = 2.5 µM, library screen: screen1, EWS-FLI1 expression: high (no doxycycline)
[8] = 2.5 µM, library screen: screen1, EWS-FLI1 expression: low (doxycycline-induced shRNA knockdown)
[9] = 2.5 µM, library screen: screen2, EWS-FLI1 expression: high (no doxycycline)
[10] = 2.5 µM, library screen: screen2, EWS-FLI1 expression: low (doxycycline-induced shRNA knockdown)
[11] = 25 µM, library screen: screen1, EWS-FLI1 expression: high (no doxycycline)
[12] = 25 µM, library screen: screen1, EWS-FLI1 expression: low (doxycycline-induced shRNA knockdown)

Measured: cell viability (log2)

N#CC(C#N)=Cc1cc(O)c(O)c(O)c1
inactive: [1] -0.0494 | [2] 0.0428 | [3] 0.0608 | [4] -0.0659 | [5] 0.269 | [6] 0.131 | [7] -0.0151 | [8] 0.0163 | [9] 0.19 | [10] 0.0774 | [11] 0.0348 | [12] 0.1

N#CC(C#N)=Cc1ccc(O)c(O)c1
inactive: [1] 0.0488 | [2] -0.0484 | [3] 0.042 | [4] -0.0954 | [5] 0.172 | [6] 0.124 | [7] 0.0531 | [8] -0.000697 | [9] 0.143 | [10] 0.061 | [11] -0.0656 | [12] 0.016

N#CC(C#N)=Cc1cc(O)c(O)c([N+](=O)[O-])c1
0.283: [3]
active: [7] -0.167 | [11] -0.153
inactive: [1] 0.235 | [2] -0.0184 | [4] 0.00958 | [8] -0.0107 | [12] 0.176

N#CC(C#N)=Cc1ccc([N+](=O)[O-])c(O)c1
0.298: [1]
inactive: [2] 0.0132 | [4] -0.0619 | [5] 0.0683 | [6] 0.016
0.311: [3]
active: [7] -0.131 | [8] -0.169 | [9] -0.559 | [10] -0.298 | [11] -0.408 | [12] -0.158

N#CC(C#N)=Cc1ccc(O)cc1
inactive: [1] 0.0481 | [2] 0.0237 | [3] 0.0596 | [4] 0.0262 | [7] 0.0426 | [8] 0.0755 | [11] 0.0734 | [12] 0.0191

COc1cc(C=C(C#N)C#N)cc(O)c1O
inactive: [5] 0.15 | [6] 0.104 | [9] 0.12 | [10] 0.124

C[N+](C)(C)CCOC(=O)CBr
inactive: [5] 0.173 | [6] 0.097 | [9] 0.0892 | [10] 0.139

COc1ccc2c(c[n+](C)c3c4cc5c(cc4ccc23)OCO5)c1OC
inactive: [5] 0.273 | [6] 0.121 | [9] 0.106 | [10] 0.0124

CN1CC[C@@]23CCCC[C@@H]2[C@@H]1Cc1ccc(O)cc13
inactive: [5] 0.228 | [6] 0.105 | [9] 0.167 | [10] 0.081

C[C@]12CCC(=O)C=C1CCc1ccc(O)cc12
inactive: [3] 0.081 | [4] -0.029 | [7] 0.111 | [8] 0.113

CC(C)c1cc2c(c(O)c1O)[C@@]1(C(=O)O)CCCC(C)(C)[C@@H]1CC2
inactive: [3] 0.0242 | [4] 0.0347 | [7] 0.115 | [8] 0.191

CCC(C)C(=O)OC1CC2(C)C(c3ccoc3)OC(=O)CC23OC2(C)OC34C(OC(=O)C(C)C)C3(O)C(OC(=O)C5(C)OC5C)C5(C)CC3(O)C(C)(C5CC(=O)OC)C14O2 (centres undefined)
inactive: [3] 0.108 | [4] -0.0058 | [7] 0.0939 | [8] 0.12

C[C@H]1O[C@@H](O[C@H]2[C@@H](O)C[C@H](O[C@H]3[C@@H](O)C[C@H](O[C@H]4CC[C@@]5(C)[C@H](CC[C@@H]6[C@@H]5CC[C@]5(C)[C@@H](C7=CC(=O)OC7)[C@@H](O)C[C@]65O)C4)O[C@@H]3C)O[C@@H]2C)C[C@H](O)[C@@H]1O
active: [3] -0.13 | [4] -0.332 | [7] -1.73 | [8] -1.76

CC(=O)OC1CCC2(C)C(CCC3C2CCC2(C)C(C4=CC(=O)OC4)C(OC(C)=O)CC32O)C1 (centres undefined)
inactive: [3] -0.0585 | [4] -0.416
active: [7] -2.02 | [8] -2.26

CC(=O)O[C@@H]1CC[C@@]2(C)[C@@H](CC[C@@H]3[C@@H]2CC[C@]2(C)C(=O)CC[C@@H]32)C1
inactive: [3] 0.0923 | [4] 0.0254 | [7] 0.0362 | [8] 0.0893

CC(=O)OC1CC(OC2C(O)CC(OC3C(O)CC(OC4CCC5(C)C(CCC6C5CC(O)C5(C)C(C7=CC(=O)OC7)CCC65O)C4)OC3C)OC2C)OC(C)C1OC1OC(CO)C(O)C(O)C1O (centres undefined)
inactive: [3] 0.0557 | [4] -0.286
active: [7] -2.91 | [8] -3.01

CO[C@H]1C[C@H](O[C@H]2CC[C@@]3(C)[C@H](CC[C@@H]4[C@@H]3CC[C@]3(C)[C@@H](C5=CC(=O)OC5)[C@@H](OC(C)=O)C[C@]43O)C2)O[C@@H](C)[C@@H]1O
active: [3] -0.578 | [4] -1.73 | [7] -3.54 | [8] -4.25

C[C@]12CC[C@H](O)C[C@H]1CC[C@@H]1[C@@H]2CC[C@]2(C)[C@@H](C3=CC(=O)OC3)[C@@H](O)C[C@]12O
inactive: [3] 0.0825 | [4] 0.115 | [7] 0.137 | [8] 0.0999
